The values that follow come from PubChem BioAssay AID504710 (Sanford-Burnham Center for Chemical Genomics, 2011).

Unmarked numbers belong to inactive results. Activity calls are given as the source filed them.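 How the source made its calls: active means inhibition reaching about 16% in any single replicate (limit read from the data); inactive means the rest.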

The experiment deals with Hexokinase HKDC1 (Homo sapiens) (UniProt Q2TB90). Nature of the experiment: HKDC1 hexokinase inhibitors, confirmation, biochemical, single concentration (AID 504710). Conditions: recombinant HKDC1, G6PDH/diaphorase/resazurin fluorescence; at 20 µM; hits give high values. A general note: Alamar Blue is a resazurin reagent that responds to reducing activity.
Sequence of Hexokinase HKDC1 (Homo sapiens) (Q2TB90 whole entry, looked up): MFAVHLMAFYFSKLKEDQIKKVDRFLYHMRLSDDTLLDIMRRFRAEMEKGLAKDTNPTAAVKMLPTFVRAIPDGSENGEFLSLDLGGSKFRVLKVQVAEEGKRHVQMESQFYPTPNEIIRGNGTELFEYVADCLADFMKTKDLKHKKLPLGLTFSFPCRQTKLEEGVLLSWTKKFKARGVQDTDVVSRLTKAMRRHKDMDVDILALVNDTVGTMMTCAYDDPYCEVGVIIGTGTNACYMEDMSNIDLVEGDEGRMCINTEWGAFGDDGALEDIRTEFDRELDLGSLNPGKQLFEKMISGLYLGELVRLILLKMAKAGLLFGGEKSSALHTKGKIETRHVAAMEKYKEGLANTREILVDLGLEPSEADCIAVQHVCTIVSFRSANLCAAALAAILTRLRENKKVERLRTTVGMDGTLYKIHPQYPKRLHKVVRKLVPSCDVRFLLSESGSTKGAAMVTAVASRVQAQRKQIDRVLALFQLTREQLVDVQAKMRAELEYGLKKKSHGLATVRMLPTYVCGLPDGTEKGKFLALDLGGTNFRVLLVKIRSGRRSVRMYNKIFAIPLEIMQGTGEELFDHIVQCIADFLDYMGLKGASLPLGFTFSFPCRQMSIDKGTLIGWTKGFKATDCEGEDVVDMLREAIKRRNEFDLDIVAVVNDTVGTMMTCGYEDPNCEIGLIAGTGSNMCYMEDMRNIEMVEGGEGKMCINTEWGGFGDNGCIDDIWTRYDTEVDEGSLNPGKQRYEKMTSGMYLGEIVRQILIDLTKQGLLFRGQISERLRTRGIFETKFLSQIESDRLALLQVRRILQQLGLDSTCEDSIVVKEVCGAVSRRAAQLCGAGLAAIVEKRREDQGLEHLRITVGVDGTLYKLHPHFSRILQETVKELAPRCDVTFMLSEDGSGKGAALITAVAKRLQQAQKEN
Turning to `Cc1cccc(-n2c3nc(=O)[nH]c(=O)c-3cc3cc([N+](=O)[O-])ccc32)c1`, the inhibition – broadly, the drop in the measured response relative to a control, in per cent – was 46.6% (active).

Turning to `CC(=O)/C(=N\Nc1ccc(Cl)cc1Cl)Sc1cccc2cccnc12`, the inhibition is -44.8%.

As to `O=C(O)c1cc(O)c2c(c1)[C@@H]([C@H]1c3cc(C(=O)O)cc(O)c3C(=O)c3c(O[C@@H]4O[C@H](CO)[C@@H](O)[C@H](O)[C@H]4O)cccc31)c1cccc(OC3O[C@H](CO)[C@@H](O)[C@H](O)[C@H]3O)c1C2=O` (some centres not stated), the inhibition was 50.9% (active).

Consider `CCOC(=O)C1=C(c2ccc(OC)cc2)C(=O)c2ccccc2C1=O`, for which the inhibition was 75% (active).

With `CCCCN(CCCC)C(=S)N/N=C/c1c(C)[nH]n(-c2ccccc2)c1=O`, the inhibition was -65%.

`Cc1ccc(C)c(S(=O)(=O)Nc2cc(SCC(=O)O)c(O)c3ccccc23)c1`: the inhibition was 55.2% (active).

`CCN(CC)CCNc1cc(C)nc2c1C(=O)C(=O)C=C2N1CCCCC1`: the inhibition is 57.9% (active).

`CC(=NNC(=S)N1CCN(C2CCCCCC2)CC1)c1ccccn1`: the inhibition was -39.9%.

Regarding `Cc1ccc(S(=O)(=O)Nc2c(O)ccc3ccccc23)cc1`, the inhibition is 35.5% (active).

Take `Clc1cccc(N=C2NN=C(c3ccc4c(c3)OCCO4)CS2)c1`: the inhibition was -99.6%.

In the case of `CNCc1ccccc1Sc1cc(O)ccc1O`, the inhibition was 64.6% (active).

`Cc1ccc2oc(=O)c3cnn(CC(=O)N4CCCCCC4)c3c2c1`: the inhibition is -63.5%.

Regarding `CC(=O)Nc1ccc(C2=NNC(=Nc3ccc(S(=O)(=O)N4CCOCC4)cc3)SC2)cc1`, the inhibition was -234%.

Consider `O=C1C(Nc2ccc(O)cc2)=C/C(=N/S(=O)(=O)c2cccs2)c2ccccc21`, for which the inhibition was 56.9% (active).

Regarding `Cc1oc2c(c1C(=O)c1ccc(Cl)cc1)C(=O)C(=O)c1ccccc1-2`, the inhibition was 46.1% (active).

Turning to `O=S(=O)(NC1c2cccc3cccc(c23)C1N1CCN(CCO)CC1)c1ccccc1` (configuration not stated), the inhibition is -118%.

Turning to `O=C1C=C(N2CCOCC2)c2ccccc2C1=O`, the inhibition is 79.4% (active).

As for `COc1ccc(S(=O)(=O)Nc2cc(SCC(=O)O)c(O)c3ccccc23)cc1`, the inhibition was 47.2% (active).

As for `O=C(O)c1ccccc1-c1c2cc(I)c(=O)c(I)c-2oc2c(I)c(O)c(I)cc12`, the inhibition was 43.5% (active).

As to `COc1cc(/C=C(\C#N)c2nc3ccc(C)cc3[nH]2)cc([N+](=O)[O-])c1O`, the inhibition is 42.2% (active).

`O=c1c2ccccc2nc2n1CCC2`: the inhibition was 67.1% (active).

For `CCn1cc(C(=O)NCc2ccc3c(c2)OCO3)c2cc(OC)c(OC)cc2c1=O`, the inhibition was 45.9% (active).

As to `O=C1C(Cl)=C(NCCc2ccccc2)C(=O)c2ccccc21`, the inhibition was 59.5% (active).

Turning to `Clc1ccc(N=c2ssnc2Cl)nc1`, the inhibition was -79.7%.

For `O=C1C=C(N2CCCCC2)c2ccccc2C1=O`, the inhibition was 86.1% (active).

`COCC(=O)OC1CCn2c1nc1c2C(=O)C(C)=C(NC(C)=O)C1=O` (configuration not stated): the inhibition is 79.4% (active).

As to `Cc1cc2nnc(SCC(=O)Nc3cc(S(=O)(=O)N4CCOCC4)ccc3Cl)n2c2ccccc12`, the inhibition was 37.4% (active).

Regarding `O=C1C=C(NCc2ccccc2)c2ccccc2C1=O`, the inhibition is 56% (active).

Take `CC(=NNC(=S)N1CC2CCC(CC2)C1)c1cccc(C)n1`: the inhibition is -51.9%.

As for `Cc1ccc(N=Nc2ccc(O)c3ncccc23)cc1C`, the inhibition was -40.4%.

For the molecule `Cc1nonc1C(=O)N/N=C/c1ccc(O)cc1O`, the inhibition was -33.6%.

For `O=C(CNC(=O)c1ccc2c(c1)OCCO2)N/N=C/c1ccc(O)cc1O`, the inhibition is 18.4% (active).

Regarding `Cc1ccc(SC2=C(Sc3ccc(C)cc3)C(=O)c3ccccc3C2=O)cc1`, the inhibition is 69% (active).

Regarding `O=S(=O)(Nc1ccc(O)c2ccccc12)c1cccs1`, the inhibition is 30.6% (active).

Take `Cc1ccc(S(=O)(=O)/N=C2\C=C(Nc3cccc(C(=O)O)c3)C(=O)c3ccccc32)c(C)c1`: the inhibition is 57.8% (active).

Turning to `O=C(O)c1ccc(NC2=C(Cl)C(=O)c3ccccc3C2=O)cc1`, the inhibition is -94.3%.

For `CCc1ccc(C2=NNC(=Nc3cccc(S(=O)(=O)N(C)C)c3)SC2)cc1`, the inhibition is -141%.
